Each structure is given as a SMILES string. Results filed as inconclusive are left out. The source made the active and inactive calls. The calls were made as follows: active = hit-call score of the fitted dose curve at least 0.9, where 1 is the maximum; inconclusive = response in the unintended direction; inactive = score below 0.9.

The nature of this assay: Tanguay_ZF_120hpf_NC_legacy: (Legacy) Oregon State University Tanguay Lab 120 Hour Post-fertilization zebrafish Assay for Notochord and Tail Malformation (AID 2283656). Here is the method: Tanguay_ZF_120hpf_legacy is a whole embryo, multiplexed endpoint assay using zebrafish larvae exposed for 120 hours post fertilization on a 96-well plate.Tanguay_ZF_120hpf_NC_legacy is one of one assay component(s) measured or calculated from the Tanguay_ZF_120hpf_legacy assay. It is designed to make measurements of zebrafish development as detected with brightfield microscopy of developing zebrafish embryos.Data from the assay component Tanguay_ZF_120hpf_NC_legacy was analyzed into 1 assay endpoints. This assay endpoint, Tanguay_ZF_120hpf_NC_legacy, was analyzed in the positive analysis fitting direction relative to DMSO as the negative control and baseline of activity. Using a type of morphology reporter, gain-of-signal activity can be used to understand changes in developmentals as they relate to the whole embryo. To generalize the intended target to other relatable targets, this assay endpoint is annotated to the zebrafish development intended target family, where the subfamily is embryonic notochord morphogenesis.
Zebrafish husbandry: Tropical 5D wild-type adult zebrafish were housed in at an approximate density of 1000 per 100 gallon tank at the Sinnhuber Aquatic Research Laboratory, Oregon State University, Corvallis, OR. Each tank was kept at standard laboratory conditions of 28C on a 14-h light/10-h dark photoperiod in fish water consisting of reverse osmosis water supplemented with a commercially available salt (Instant Ocean). Spawning funnels were placed into the tanks the night prior, and embryos were collected and staged. To increase bioavailability, the chorion was enzymatically removed using pronase (63.6mg/ml, >/= 3.5U/mg, Sigma-Aldrich: P5147) at 4 hours post fertilization (hpf) using a custom automated dechorionator.Chemical exposures: Six hpf dechorionated embryos were placed 1 embryo per well in a 96-well plate prefilled with 90 ul of EM using automated embryo placement systems (AEPS). Ten microliters of each row of dilution plate 2 was added to 2 exposure plates. The final DMSO concentration used was 0.64% (vol/vol). Thirty-two embryos were also exposed to 5uM trimethyltin chloride (positive control). Plates were sealed to prevent evaporation and foil covered to reduce light exposure and kept in a 28C incubator. Embryos were statically exposed until 120 hpf. At 24 hpf, embryos were assessed for photomotor response using a custom photomotor response analysis tool (PRAT) and for developmental toxicity endpoints (MO24: mortality at 24 hpf, DP: developmental progression, SM: spontaneous movement, and NC: notochord distortion). At 120 hpf, locomotor activity was measured using Viewpoint Zebralab and assessed for 18 endpoints. Zebrafish acquisition and analysis program (ZAAP), a custom program designed to inventory, acquire, and manage zebrafish data, was used to collect developmental endpoints as either present or absent (i.e., binary responses were recorded). If mortality occurred for an embryo (at either 24 or 120 hpf), the non-mortality endpoints were not measured.
For `O=P1(N(CCCl)CCCl)NCCCO1` (stereo unspecified), the call was inactive.
Same read-out and setting: to `O=[N+]([O-])c1ccc(Cl)c(Cl)c1` belongs “inactive”; to `Cc1ccc(O)cc1C`, “inactive”; to `CCC1(c2ccccc2)C(=O)N=C(O)NC1=O` (stereo unspecified), “inactive”.
For `CN(C)C(=O)Cl`, the compound was called inactive.
`CCCCN(CCCC)SN(C)C(=O)Oc1cccc2c1OC(C)(C)C2`: the call was inactive.
Same read-out and setting: to `CCOP(=S)(OCC)SCSCC` belongs “inactive”.
Same read-out and setting: under `CCCCCCCc1ccc(O)cc1` stands “inactive”; under `Nc1ccc(Cl)cc1`, “inactive”; under `Cc1ccc(N)cc1N`, “inactive”.
As a reminder, the AC50 is the midpoint of the concentration-response curve, whichever way the signal moves. Turning to `CCC(C)(C)c1ccc(O)cc1`, the AC50 is 47.9 µM (active).
In the case of `Cc1ccc([N+](=O)[O-])cc1C`, the compound was called inactive.
As for `CCN(CC)c1ccccc1`, the result was inactive.
As to `CCOP(=S)(Oc1ccc([N+](=O)[O-])cc1)c1ccccc1` (stereo unspecified), the compound was classed as inactive.
Take `Cc1cccc(N)c1`: the call was inactive.
As to `O=C(O)C(Cl)Cl`, the compound was called inactive.
As for `ClC(Cl)c1ccccc1`, the call was inactive.
On to `CC(C)(C)c1ccc(O)cc1`, for which the outcome was inactive.
For `CC(C)(C)OOC(C)(C)C`, the result was inactive.
In the case of `Nc1ccc2ccccc2c1`, the result was inactive.
Same read-out and setting: to `c1ccc2c(c1)Nc1ccccc1S2` belongs “inactive”; to `c1cc2c3c(cccc3c1)CC2`, “inactive”; to `CCCN(CCC)c1c([N+](=O)[O-])cc(C(C)C)cc1[N+](=O)[O-]`, “inactive”.
On to `CC(Cc1ccc(OCC(=O)O)cc1)NCC(O)c1csc(C(F)(F)F)n1` (stereo unspecified), for which the outcome was inactive.
As for `CCNc1nc(Cl)nc(NC(C)(C)C)n1`, the call was inactive.
Same read-out and setting: under `CCOc1ccc(C(C)(C)COCc2cccc(Oc3ccccc3)c2)cc1` stands “inactive”; under `[N-]=[N+]=[N-]`, “inactive”.
Same read-out and setting: under `O=C(O)C1C(C(=O)O)C2(Cl)C(Cl)=C(Cl)C1(Cl)C2(Cl)Cl` (stereo unspecified) stands “inactive”; under `COCCOCCO`, “inactive”.
On the same count and under the same terms, under `c1ccc(OP(Oc2ccccc2)Oc2ccccc2)cc1` stands “inactive”.
Consider `CCOS(=O)(=O)OCC`, for which the outcome was inactive.
Still for that read-out and setting: to `CC(Cl)(Cl)C(=O)O` belongs “inactive”; to `Nc1cc2c3c(c1)C(c1ccccc1)=N[C@@H](NC(=O)c1cccnc1)C(=O)N3CC2`, “inactive”; to `CSC(C)(C)C=NO`, “inactive”.
`O=P(Oc1ccccc1)(Oc1ccccc1)Oc1ccccc1`: the compound was classed as inactive.
For `c1nc[nH]n1`, the compound was called inactive.

These data come from PubChem BioAssay (EPA / NIEHS).
